PubChem BioAssay AID463173 (ICCB-Longwood Screening Facility, Harvard Medical School, 2010)
Hit rate of the full screen: of about 52,000 compounds, about 4,300 (8.3%) were called active. Shown is part of a subset that was picked to be rich in actives. Unmarked numbers belong to inactive results. Cut-off read from the data, not from the text of the source: active = survival mostly below about 52% (no sharp cut-off); inactive = mostly above about 56%.

test system: DeltatarO mutant; assay: growth inhibition of S. aureus wild type versus tarO mutant, primary screen, teichoic acid synthesis inhibitors, RN4220, OD600 (AID 463173); details: OD600, 18 h, hits give low values, screened at 18.75 µg/mL (by protocol)

Structure (SMILES) | survival
CCc1ccccc1NC(=O)CN(c1cccc(C)c1C)S(C)(=O)=O | 54% (active)
O=S(=O)(/C=C/c1ccccc1)N1CCOCC1 | 67%
Cc1cccc(NCN2C(=O)S/C(=C/c3ccc(N(C)C)cc3)C2=O)c1 | 73%
O=C(Nc1cccc(Cl)c1)c1cc(S(=O)(=O)N2CCCc3ccccc32)ccc1F | 108%
O=C(Nc1cc(C(F)(F)F)ccc1Cl)c1cc(S(=O)(=O)NCc2ccccc2)ccc1F | 55%
CCOC(=O)c1c(NC(=O)c2cc(CC)on2)sc(C(C)=O)c1C | 52%
Cc1ccc(Nc2c(-c3ccc(N4CCOCC4)cc3)nc3ncccn23)c(C)c1 | 80%
Cc1ccc(C(=O)N2CCC(C)CC2)cc1NC(=O)c1nsc2ccccc12 | 96%
Cc1cc(=O)n2c([nH]c3ccccc32)c1C(=O)O | 61%
Cc1ccc(-c2nnn3c2nc(NCC(C)c2ccccc2)c2ccccc23)cc1 (stereo not drawn) | 91%
Cc1ccc(-c2noc(-c3ccccc3OCC(=O)Nc3ccccc3[N+](=O)[O-])n2)cc1 | 60%
Cc1ccc(NC(=O)CSc2nnc(-c3cc4occc4n3C)n2-c2ccccc2C)c(C)c1 | 88%
COc1ccc(OC)c(NC(=O)C(C)n2c(=O)cc(C)c3c(C)nn(-c4ccccc4)c32)c1 (stereo not drawn) | 94%
Cc1ccc(-c2ccc(=O)n(Cc3ccc(F)cc3)n2)cc1 | 50%
Cc1ccccc1OCc1ccc(-c2nc(C#N)c(N3CCCCC3)o2)o1 | 99%
COc1ccccc1Cn1c(CNS(=O)(=O)c2ccc(CC(C)C)cc2)nc2cccnc21 | 95%
CC(C)c1ccc(NC(=O)CSC2=Nc3ccccc3C3=NC(CCC(=O)NC4CCCCC4)C(=O)N23)cc1 (stereo not drawn) | 88%
O=C(CSc1nnc(-c2ccccc2)c(-c2ccccc2)n1)Nc1ccccc1Cl | 75%
COc1ccc(CC2C(=O)Nc3ccc(Br)cc32)cc1OC (stereo not drawn) | 82%
Cc1oc2ccc(O)c(CN(C)Cc3ccccc3)c2c1C(=O)Nc1cccc(Cl)c1C | 11% (active)
CCc1ccc(S(=O)(=O)Nc2cc3c(cc2N2CCOCC2)n(C)c(=O)c(=O)n3C)cc1 | 6% (active)
COc1ccc(C(=O)N(c2ccc(OC)cc2)S(=O)(=O)c2ccc3c(c2)n(C)c(=O)n3C)cc1 | 84%
CCN(CC)S(=O)(=O)c1nnc(NC(=O)COc2ccc(C)cc2)s1 | 88%

Structure (SMILES) | survival
COc1ccc(OC)c(CCNC(=O)C(C)n2c(C)c3cnn(-c4ccccc4)c(=O)c3c2C)c1 (stereo not drawn) | 82%
COc1ccc(NC(=O)CSc2nc3ccccc3n2CC(=O)NCc2ccc(F)cc2)cc1 | -5% (active)
Cc1cc(C)c2oc(C(=O)Nc3ccc(S(=O)(=O)N4CCCCCC4)cc3)cc(=O)c2c1 | 62%
CC(C)NC(=O)CSc1nnc(Cc2ccccc2)n1C | 83%
CCc1cc(=O)[nH]c(SCc2nc(-c3ccccc3)no2)n1 | 95%
CC(C)OCC(O)Cn1c2ccccc2c2ccccc21 (stereo not drawn) | 80%
Cc1ccccc1Nc1sc(C(=O)c2ccc3c(c2)OCO3)c(N)c1S(=O)(=O)c1ccccc1 | 78%
CC(C)c1ccc(CNC(=O)c2ccc(N3CCCC3)c(NC(=O)NCc3ccccc3)c2)cc1 | 73%
CCc1ccccc1NC(=O)Cn1nc(C(F)(F)F)c2c1CCC2 | 75%
CC(CNC(=O)Cn1ccc2cc(S(=O)(=O)N3CCCCCC3)ccc21)c1ccccc1 (stereo not drawn) | 109%
CCc1ccc(NC(=O)CSc2ccc(-c3sc(-c4ccccc4)nc3C)nn2)cc1 | 38%
CC(=O)c1cccc(NC(=O)c2cc3sc(Cl)cc3n2C)c1 | 122%
O=C(Nc1ccc(N2CCC(N3CCCCC3)CC2)c(C(=O)O)c1)c1ccc(Br)cc1 | 101%
CNS(=O)(=O)c1cn(CC(=O)N2CCN(c3ccc(C(C)=O)cc3)CC2)cc1S(=O)(=O)NC | 37% (active)
COc1ccc(NC(=O)CC2SC(=Nc3ccccc3)N(CCO)C2=O)cc1 (stereo not drawn) | 95%
CCC(=O)Nc1ccccc1-c1nc2ccccc2n(C(CC)C(=O)Nc2cccc(Cl)c2)c1=O (stereo not drawn) | 24% (active)
Cc1cc(C)cc(OCC(=O)N(Cc2ccc(C)o2)C2CCS(=O)(=O)C2)c1 (stereo not drawn) | 89%
COc1ccc(OC)c(C2NC(=O)NC(C)=C2C(=O)Nc2cc(C)cc(C)c2)c1 (stereo not drawn) | 47%
O=C(O)CCc1ccc(-c2ccccc2)n1CC(=O)Nc1ccccc1C(F)(F)F | 60%
Cc1ccc(-c2ccc(CCC(=O)O)n2-c2cccc(O)c2)cc1 | 68%
CCOc1ccc(-n2c(C)nc3c(cnn3-c3ccc(C)cc3)c2=O)cc1 | 76%
Cc1ccc(S(=O)(=O)c2nc(-c3cccs3)oc2N2CCC(C)CC2)cc1 | 8% (active)
O=C(NCCc1ccc(Cl)cc1)C1COc2ccccc2C1 (stereo not drawn) | 69%

Structure (SMILES) | survival
Cc1ccc2oc(-c3cc(NC(=O)CC(C)C)ccc3Cl)nc2c1 | 87%
Cn1c(O)c(N=NC(=O)c2ccccc2)c2ccccc21 | 105%
CC(C)(C)c1ccc(OCC(=O)Nc2ccc(C(=O)OC3CCCCC3)cc2)cc1 | 71%
Cc1ccc(CN(C(=O)COc2ccc([N+](=O)[O-])cc2)c2ccccn2)o1 | 62% (active)
CC1CCN(S(=O)(=O)c2ccc3c(c2)oc(=O)n3CC(=O)N2CCCCC2)CC1 | 66%
Cc1ccc(C(=O)N/C(=C\c2cn(S(=O)(=O)N(C)C)c3ccccc23)C(=O)NCCCn2ccnc2)cc1 | 80%
Clc1ccccc1N1CCN(c2ncnc3c2c(-c2ccccc2)cn3-c2ccccc2)CC1 | 80%
COc1ccc(-n2c(SCC(=O)NC3CCCCC3)nc3c([nH]c4ccccc43)c2=O)cc1 | 37% (active)
CCCCc1ccc(NC(=O)CSc2nc3ccccc3nc2N2CCCCC2)cc1 | 30% (active)
COc1ccc(CCNC(=O)c2cc(-c3ccc(C)c(C)c3)nc3ccccc23)cc1OC | 120%
COc1cc(C2C(C(=O)Nc3ccc(Cl)cc3)=C(C)Nc3nc(SC)nn32)cc(OC)c1OC (stereo not drawn) | 64%
CCc1ccc(OCCCSc2nc(-c3ccc(C(C)(C)C)cc3)nc3cc(=O)[nH]n23)cc1 | 80%
Cc1cccc(CNC(=O)c2cnc3c(-c4cccc(C)c4)c(C)nn3c2C)c1 | 17% (active)
COC(=O)CC1Oc2ccccc2-n2cc(-c3ccc(C)cc3)nc21 (stereo not drawn) | 64%
COc1ccc(NC(=O)Cc2noc3ccc(C)cc23)cc1Cl | 56% (active)
Cc1nc2nc(NCc3ccc(Br)cc3)[nH]n2c(=O)c1Cc1ccccc1 | 39% (active)
Cc1nc(N)c(S(=O)(=O)c2ccccc2)c(Nc2ccc(Br)cc2)n1 | 87%
CCCOc1ccc(-c2nonc2NC(=O)c2ccco2)cc1OCCC | 111%
Cc1cc(C)cc(Nc2cc(C(=O)NCCCN(Cc3ccccc3)C(C)C)c3ccccc3n2)c1 | -4% (active)
O=C(NC1CC(=O)N(c2ccccc2)C1)C(c1ccccc1)c1ccccc1 (stereo not drawn) | 89%
Fc1ccc(Nc2c(-c3ccccn3)nc3ccc(Cl)cn23)cc1 | 65%
COc1ccc(OC)c(CCNC(=O)CCCn2c(=O)c3cccn3c3ccccc32)c1 | 77%
